# In PubChem BioAssay (EPA / NIEHS):
# Inconclusive results are not listed. Active and inactive are the calls of the source. How the source made its calls, unless noted: active means hit-call score of the fitted dose curve at least 0.9, where 1 is the maximum; inactive means score below 0.9.
# What was measured:
# [1] = molecular target: Cellular tumor antigen p53 (Homo sapiens) (UniProt P04637); assay: TOX21_p53_BLA_p2_ratio: Tox21 HCT-116 p53 Agonism Beta-lactamase Assay, Ratio, Phase 2 (AID 2283592; active means hit-call score of the fitted dose curve at least 0.9, where 1 is the maximum)
# Procedure, shortened: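 HCT116 cells carrying a p53-responsive beta-lactamase reporter were plated, incubated 5 h at 37C, then dosed with compounds in DMSO (217-fold dilution) for 16 h. CCF4-AM substrate was added for 2 h at room temperature; the 460/530 nm emission ratio gave gain-of-signal activity relative to DMSO.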
# [2] = TOX21_p53_BLA_p3_viability: Viability Assessment in the Tox21 HCT-116 p53 Agonism Beta-lactamase Assay, Phase 3 (AID 2283593; active means hit-call score of the fitted dose curve at least 0.9, where 1 is the maximum;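 further: cells exposed to compound for 16 h before reading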)
# Procedure, shortened: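 HCT116 cells, 4000/well, dosed 5 h after plating by pin transfer (217-fold dilution from DMSO stock) and incubated 16 h at 37C, 5% CO2. Viability read as ATP luminescence with CellTiter-Glo after 30 min at room temperature.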
# [3] = molecular target: Cellular tumor antigen p53 (Homo sapiens) (UniProt P04637); assay: TOX21_p53_BLA_p3_ratio: Tox21 HCT-116 p53 Agonism Beta-lactamase Assay, Ratio, Phase 3 (AID 2283596; active means hit-call score of the fitted dose curve at least 0.9, where 1 is the maximum)
# Procedure, shortened: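 HCT116 p53-bla cells (4000/well) given compound in DMSO (217-fold dilution) after 5 h, incubated 16 h at 37C. CCF4-AM substrate 2 h at room temperature; 460/530 nm emission ratio, gain fitted against DMSO.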
# [4] = TOX21_p53_BLA_p4_viability: Viability Assessment in the Tox21 HCT-116 p53 Agonism Beta-lactamase Assay, Phase 4 (AID 2283597; active means hit-call score of the fitted dose curve at least 0.9, where 1 is the maximum;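 further: hits lower the luminescence signal meaning cytotoxicity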)
# Procedure, shortened: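 HCT116 p53-bla cells (4000/well) rested 5 h at 37C, then received compounds in DMSO (217-fold dilution) for 16 h at 37C, 5% CO2. CellTiter-Glo was added after the CCF4-AM read, and luminescence was read after 30 min at room temperature.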
# [5] = molecular target: Cellular tumor antigen p53 (Homo sapiens) (UniProt P04637); assay: TOX21_p53_BLA_p5_ratio: Tox21 HCT-116 p53 Agonism Beta-lactamase Assay, Ratio, Phase 5 (AID 2283599; active means hit-call score of the fitted dose curve at least 0.9, where 1 is the maximum)
# Procedure, shortened: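 HCT-116 p53-bla cells (4000/well) plated 5 h, dosed with compound (217-fold DMSO dilution) for 16 h at 37 C; CCF4-AM substrate 2 h at room temperature. Activity is the 460/530 nm emission ratio (405 nm excitation), fitted in gain-of-signal direction versus DMSO.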
# [6] = TOX21_p53_BLA_p5_viability: Viability Assessment in the Tox21 HCT-116 p53 Agonism Beta-lactamase Assay, Phase 5 (AID 2283600; active means hit-call score of the fitted dose curve at least 0.9, where 1 is the maximum)
# Procedure, shortened: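 Cells were plated at 4000/well, rested 5 h at 37C, then given compounds in DMSO (217-fold dilution) for 16 h at 37C, 5% CO2. Following the CCF4-AM beta-lactamase read, CellTiter-Glo was added and luminescence was read after 30 min at room temperature.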
# [7] = molecular target: Cellular tumor antigen p53 (Homo sapiens) (UniProt P04637); assay: TOX21_p53_BLA_p4_ratio: Tox21 HCT-116 p53 Agonism Beta-lactamase Assay, Ratio, Phase 4 (AID 2283601; active means hit-call score of the fitted dose curve at least 0.9, where 1 is the maximum)
# Procedure, shortened: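 HCT-116 p53 beta-lactamase reporter cells (4000/well) preincubated 5 h, then compound (217-fold dilution of DMSO stock) for 16 h at 37C. CCF4-AM substrate added 2 h at room temperature; 460/530 nm emission ratio fitted upward versus DMSO.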
# [8] = CCTE_Shafer_MEA_acute_spike_number: CCTE's Neural Acute Assay for Total Number of Spikes, Shafer Lab (AID 2284008)
# Procedure, shortened: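 Primary rat cortical neurons on 16-electrode MEA wells; on DIV 13 or 15, 40-min baseline then 40-min recording with compound (0.03-40 uM) at 37 C. Spikes detected at 8x rms noise; percent change versus baseline, DMSO as negative control.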
# [9] = CCTE_Shafer_MEA_acute_firing_rate_mean: CCTE's Neural Acute Assay for Mean Firing Rate, Shafer Lab (AID 2284009);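 further: analyzed for loss of signal so actives lower firing rate relative to DMSO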
# Procedure, shortened: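 Rat primary cortical neurons on 48-well MEA plates, dosed at 0.03-40 uM on DIV 13 or 15; 40 min spontaneous activity recorded at 37 C before and after compound. Spike rate per electrode averaged per well, expressed as percent change from baseline.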
# [10] = CCTE_Shafer_MEA_acute_burst_number: CCTE's Neural Acute Assay for Single-Electrode Bursts, Shafer Lab (AID 2284013)
# Procedure, shortened: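 Primary rat cortical neurons on 16-electrode MEA wells, treated on DIV 13 or 15 with compound at 0.03-40 uM. Single-electrode burst count from 40-min recordings at 37 C before and after exposure; percent change from baseline per well, DMSO negative control.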
# [11] = CCTE_Shafer_MEA_acute_burst_duration_mean: CCTE's Neural Acute Assay for Mean Burst Duration, Shafer Lab (AID 2284014);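 further: hits are decreases in mean burst duration relative to DMSO controls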
# Procedure, shortened: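 Rat primary cortical neurons on 48-well MEA, treated at DIV 13 or 15 with 0.03-40 uM in at least 3 wells. Value is percent change in mean burst duration, comparing 40 min recordings at 37 C before and during exposure.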
# [12] = CCTE_Shafer_MEA_acute_per_burst_spike_number_mean: CCTE's Neural Acute Assay for Average Number of Spikes Per Burst, Shafer Lab (AID 2284015);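 further: hits are decreases in mean spikes per burst versus baseline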
# Procedure, shortened: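 Read-out: percent change in mean spikes per burst, each well's post-exposure 40-min recording versus its own 40-min baseline. Rat cortical cultures, DIV 13 or 15, compounds 0.03-40 uM; DMSO is negative control, loss-of-signal fitting.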
# [13] = CCTE_Shafer_MEA_acute_interburst_interval_mean: CCTE's Neural Acute Assay for Mean Interburst Interval, Shafer Lab (AID 2284016);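 further: percent change of mean interburst interval versus each well's own pre-dose baseline; curves fitted for decrease in interburst interval relative to DMSO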
# Procedure, shortened: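 Rat cortical cultures, DIV 13/15; 20 min equilibration, 40 min baseline, compound 0.03-40 uM, 40 min re-recording, 37 C. Spikes detected at 8x rms noise (300-5000 Hz band-pass). Endpoint: % change in interburst interval, fitted in loss direction vs DMSO.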
# [14] = CCTE_Shafer_MEA_acute_burst_percentage_mean: CCTE's Neural Acute Assay for Percentage of Spikes in a Burst, Shafer Lab (AID 2284017);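 further: curve fitted for loss of signal so potency reflects decreased burst percentage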
# Procedure, shortened: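 Rat cortical cultures, DIV 13/15, 37 C. Spikes detected at 8x rms noise (300-5000 Hz band-pass). Burst spikes/total spikes averaged across electrodes per well; % change post- vs pre-treatment (40 min each), loss-of-signal fit vs DMSO.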
# [15] = CCTE_Shafer_MEA_acute_burst_percentage_std: CCTE's Neural Acute Assay for Standard Deviation of Burst Percentage, Shafer Lab (AID 2284018);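 further: fitted in the negative direction so actives lower burst percentage SD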
# Procedure, shortened: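 Rat primary cortical neurons on 48-well MEAs, DIV 13 or 15, 37 C. 40-min baseline then 40-min recording with compound (0.03-40 uM); well-level SD of per-electrode burst spike percentage, expressed as percent change from baseline.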
# [16] = CCTE_Shafer_MEA_acute_per_network_burst_electrodes_number_mean: CCTE's Neural Acute Assay for Mean Number of Electrodes in a Network Burst, Shafer Lab (AID 2284021);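 further: curves fitted for decreases only so hits reduce electrodes per burst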
# Procedure, shortened: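 Rat primary cortical neurons on 16-electrode MEA wells were recorded 40 min at baseline on DIV 13 or 15, then 40 min after compound (0.03-40 uM), at 37 C. Value is percent change per well, fitted in loss direction versus DMSO.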
# [17] = CCTE_Shafer_MEA_acute_network_burst_percentage: CCTE's Neural Acute Assay for Percentage of Network Bursts, Shafer Lab (AID 2284022);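 further: curves fitted for loss so actives lower network burst percentage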
# Procedure, shortened: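 Primary rat cortical neurons on 16-electrode MEA wells, treated on DIV 13 or 15 with compound (0.03-40 uM); 40-min baseline and 40-min post-exposure recordings at 37 C. Value is percent change in spikes within network bursts versus baseline, DMSO negative control.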
# [18] = CCTE_Shafer_MEA_acute_cross_correlation_area: CCTE's Neural Acute Assay for Area of Cross Correlation, Shafer Lab (AID 2284024);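 further: area under pooled inter-electrode spike cross-correlation near zero lag as percent change from own baseline; curves fitted for loss of cross-correlation area so actives lower synchrony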
# Procedure, shortened: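 Primary rat cortical neurons on 48-well MEA plates (16 electrodes/well) were recorded 40 min at baseline on DIV 13 or 15, then 40 min with compound (0.03-40 uM) at 37 C; cross-correlation area expressed as percent change from baseline.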
# [19] = CCTE_Shafer_MEA_acute_synchrony_index: CCTE's Neural Acute Assay for Synchrony, Shafer Lab (AID 2284027);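 further: network synchrony index of spontaneous spiking in primary rat cortical neurons on MEAs; fitted for loss of signal so actives lower synchrony relative to DMSO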
# Procedure, shortened: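 Spontaneous firing of mature rat cortical networks is captured extracellularly on microelectrode arrays at 37 C, with wells needing ≥10 active electrodes. Each compound (0.03-40 uM) is judged by the change in synchrony index from baseline over 40 min.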
# [20] = CCTE_Shafer_MEA_dev_firing_rate_mean: CCTE's Neural Network Formation Assay for Mean Firing Rate, Shafer Lab (AID 2284031)
# Procedure, shortened: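 Developing rat cortical networks on MEA plates undergo 12-day compound exposure. Firing frequency, averaged across active electrodes, is integrated as area under the curve over four recording days, referenced to DMSO.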
# [21] = CCTE_Shafer_MEA_dev_per_burst_spike_percent: CCTE's Neural Network Formation Assay for Percent of Spikes in a Burst, Shafer Lab (AID 2284032);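 further: fitted as a decrease in burst spike percentage below DMSO baseline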
# Procedure, shortened: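 Rat primary cortical neurons on 16-electrode MEA wells, dosed from plating day 0 for 12 days with renewal on DIV 5 and 9; spikes-in-bursts percentage averaged over bursting electrodes, collapsed as AUC across days 5, 7, 9, 12; loss direction versus DMSO.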
# [22] = CCTE_Shafer_MEA_dev_active_electrodes_number: CCTE's Neural Network Formation Assay for Number of Active Electrodes, Shafer Lab (AID 2284040; active means hit-call score of the fitted dose curve at least 0.9, where 1 is the maximum;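 further: potency for loss of active electrodes versus DMSO so lower counts are hits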)
# Procedure, shortened: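 Rat cortical primary cultures, 1.5 x 10^5 cells/well, PEI-coated MEA, laminin drop. Continuous exposure DIV 0–12; full media/compound change DIV 5, 9. Readout: electrodes with mean firing ≥5 spikes/min; AUC across days; loss vs DMSO.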
# [23] = CCTE_Shafer_MEA_dev_burst_rate: CCTE's Neural Network Formation Assay for Burst Rate, Shafer Lab (AID 2284042)
# Procedure, shortened: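 Cells plated, treated day 0; recorded DIV 5, 7, 9, 12; fed and re-treated DIV 5, 9. Endpoint: bursts per recording time, active-electrode well mean, trapezoidal AUC, fitted in decreasing direction against DMSO baseline.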
# [24] = CCTE_Shafer_MEA_dev_bursting_electrodes_number: CCTE's Neural Network Formation Assay for Number of Bursting Electrodes, Shafer Lab (AID 2284043; active means hit-call score of the fitted dose curve at least 0.9, where 1 is the maximum;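 further: potency is for loss of bursting electrodes relative to DMSO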)
# Procedure, shortened: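 Primary rat cortical neurons plated on 16-electrode MEA wells, exposed from day 0 with compound renewed at DIV 5 and 9. Electrodes bursting ≥1 burst per 2 min counted on days 5, 7, 9 and 12; trapezoidal AUC across days, fitted for loss versus DMSO.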
# [25] = CCTE_Shafer_MEA_dev_per_burst_interspike_interval: CCTE's Neural Network Formation Assay for Burst Interspike Interval, Shafer Lab (AID 2284044);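 further: mean spike spacing inside bursts as AUC over recordings on days 5 7 9 12; potency for a decrease of within-burst interspike interval below DMSO level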
# Procedure, shortened: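 Rat cortical primary cultures, 16 electrodes/well; compound from plating, renewed with full media change DIV 5 and 9. Spikes via adaptive detector; per-burst ISI well-mean over active bursting electrodes; AUC of DIV 5/7/9/12 recordings; loss-direction fit vs DMSO.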
# Sequence of Cellular tumor antigen p53 (Homo sapiens) (P04637 whole entry, looked up): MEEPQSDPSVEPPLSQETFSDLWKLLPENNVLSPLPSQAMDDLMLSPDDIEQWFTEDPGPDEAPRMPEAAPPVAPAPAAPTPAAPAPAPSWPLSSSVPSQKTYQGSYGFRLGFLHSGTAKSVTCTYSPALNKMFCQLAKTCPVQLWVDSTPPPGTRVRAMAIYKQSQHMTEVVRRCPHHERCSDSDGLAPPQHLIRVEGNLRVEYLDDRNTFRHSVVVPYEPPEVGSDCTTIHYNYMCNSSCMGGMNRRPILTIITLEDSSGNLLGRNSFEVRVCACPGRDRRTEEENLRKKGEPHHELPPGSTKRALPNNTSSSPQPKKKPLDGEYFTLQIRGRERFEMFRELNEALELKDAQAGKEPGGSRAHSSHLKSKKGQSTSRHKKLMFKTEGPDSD
structure (smiles),measurement,setting,value
CC1(C)[C@H](C=C(Cl)Cl)[C@@H]1C(=O)O[C@@H](C#N)c1cccc(Oc2ccccc2)c1,outcome,[1],inactive
same,outcome,[2],inactive
same,outcome,[3],inactive
same,outcome,[4],inactive
same,outcome,[5],inactive
same,outcome,[6],inactive
same,outcome,[7],inactive
same,outcome,[8],inactive
same,outcome,[9],inactive
same,outcome,[10],inactive
same,outcome,[11],inactive
same,AC50,[12],2610 nM (active)
same,AC50,[13],1120 nM (active)
same,AC50,[14],2240 nM (active)
same,outcome,[15],inactive
same,AC50,[16],1230 nM (active)
same,AC50,[17],2980 nM (active)
same,AC50,[18],170 nM (active)
same,AC50,[19],1390 nM (active)
same,outcome,[20],inactive
same,AC50,[21],8960 nM (active)
same,AC50,[22],15000 nM (active)
same,outcome,[23],inactive
same,AC50,[24],8640 nM (active)
same,AC50,[25],4060 nM (active)
